Assay results: PubChem BioAssay (EPA / NIEHS)
Inconclusive results are not listed. Activity calls are given as the source filed them. Rule for the calls: active = hit-call score of the fitted dose curve at least 0.9, where 1 is the maximum; inconclusive = response in the unintended direction; inactive = score below 0.9.

read-out: glucuronosyltransferase (UGT1A1), UGT1A1 (gene 54658); assay: CLD_UGT1A1_24hr: CellzDirect (CLD) Gene Expression Assay for glucuronosyltransferase (UGT1A1) at 24 hours (AID 2283696)
Experimental: CLD_24hr is a cell-based, multiplexed-readout assay that uses hepatocyte, a human liver primary cell, with measurements taken at 24 hours after chemical dosing in a 96-well plate.CLD_UGT1A1_24hr is one of 16 assay component(s) measured or calculated from the CLD_24hr assay. It is designed to make measurements of mRNA induction, a form of inducible reporter, as detected with chemiluminescence signals by Quantitative Nuclease Protection Assay (qNPA) technology.Data from the assay component CLD_UGT1A1_24hr was analyzed at the endpoint, CLD_UGT1A1_24hr, in the positive analysis fitting direction relative to DMSO as the negative control and baseline of activity. Using a type of inducible reporter, gain-of-signal activity can be used to understand changes in the reporter gene as they relate to the gene UGT1A1. Furthermore, this assay endpoint can be referred to as a primary readout. To generalize the intended target to other relatable targets, this assay endpoint is annotated to the transferase intended target family, where subfamily is glucuronosyltransferase.
Human hepatocyte cultures were treated daily for two consecutive days with fresh dosing solutions containing appropriate concentrations of the 320 ToxCast chemicals (chemical identities were blinded to CellzDirect and other ToxCast collaborators), vehicle control (0.2% DMSO), and positive control inducers as summarized in Table 1. Due to the large number of treatment groups and chemicals examined, the ToxCast chemicals were divided into two groups (spanning two independent cultures of hepatocytes from separate donor preparations (Hu778: ToxCast plates 1 and 2; Hu776: ToxCast plates 3 and 4). Each preparation of human hepatocyte cultures was treated with respective vehicle control, medium only control, set of six positive controls/reference chemicals for the five hepatic receptor pathways, and a subset of eight of the ToxCast chemicals (indoxacarb, pyrithiobac-sodium, norflurazon, cyhalofop-butyl, methomyl, thiram, acetochlor, and propiconazole). These replicate data, coupled with internal replicates designed within the blinded ToxCast chemical library, provided additional data to evaluate interindividual differences between hepatocyte preparations and their potential impact on chemical profiles.Cell morphology and integrity were evaluated using phase-contrast microscopy as an indicator of hepatocyte cell health (Tyson & Green, 1987). Cultures for each treatment group (i.e., media, vehicle [0.2% DMSO], positive control inducers [multiple concentrations], and the ToxCast chemicals [multiple concentrations]) were observed and cell morphology was assessed relative to vehicle control cultures at each harvest time point (0, 6, 24, or 48 h). […] Images were evaluated at the conclusion of the study to assess changes in cell integrity and account for the effects of chemical exposure on uncharacteristic changes in concentration-dependent gene expression profiles. The results from these determinations of apparent cytotoxicity were annotated (yes/no) alongside the corresponding qNPA data for reference.At the conclusion of each treatment period, hepatocyte cultures (96-well) were washed with 1 volume of HBSS, lysed by addition of 25 ul ArrayPlate lysis buffer (HTG, Tucson, AZ), and 70 ul/well of Denaturation Oil, denatured by incubation at 95C for 10 min, and frozen at approximately -70C until analysis by nuclease protection assay (qNPA) (Roberts et al., 2007). For qNPA analysis, cell lysates were thawed at 50C for approximately 30 min, qNPA probes were added, and samples were incubated at 95C for 10 min to begin the detection process by denaturing the target RNA, dissociating the duplexes and secondary structure hybridization. At the conclusion of the hybridization period, S1 nuclease reagent was added to each sample to digest all nonprotected nucleotides at 50C for 60-90 min. […]

SMILES | outcome | AC50
C[C@H]1[C@H](c2ccc(Cl)cc2)SC(=O)N1C(=O)NC1CCCCC1 | inactive | 
O=C1c2ccccc2C(=O)N1SC(Cl)(Cl)Cl | inactive | 
O=[N+]([O-])c1c(Cl)c(Cl)c(Cl)c(Cl)c1Cl | inactive | 
COP(=S)(OC)Oc1ccc(SC)c(C)c1 | inactive | 
CC(C)N(C(=O)COc1nnc(C(F)(F)F)s1)c1ccc(F)cc1 | inactive | 
C#CCN1C(=O)COc2cc(F)c(N3C(=O)C4=C(CCCC4)C3=O)cc21 | inactive | 
CCc1ccc(C(=O)NN(C(=O)c2cc(C)cc(C)c2)C(C)(C)C)cc1 |  | 4.06 µM (active)
O=[N+]([O-])/N=C1\NCCN1Cc1ccc(Cl)nc1 | inactive | 
COP(=O)(OC)OC=C(Cl)Cl | inactive | 
CCC(C)(NC(=O)c1cc(Cl)c(C)c(Cl)c1)C(=O)CCl (stereo not given) | inactive | 
CCOC1Oc2ccc(OS(C)(=O)=O)cc2C1(C)C (stereo not given) | inactive | 
O=S1OCC2C(CO1)C1(Cl)C(Cl)=C(Cl)C2(Cl)C1(Cl)Cl (stereo not given) | inactive | 
CCC(C)(C)C(=O)OC1=C(c2ccc(Cl)cc2Cl)C(=O)OC12CCCCC2 | inactive | 
Cc1cc(C)nc(NC(=O)NS(=O)(=O)c2ccccc2C(=O)OC2COC2)n1 | inactive | 
CN1CSC(=S)N(C)C1 | inactive | 
CNC(=O)CSP(=S)(OC)OC | inactive | 
COC(=O)c1ccccc1CS(=O)(=O)NC(=O)Nc1nc(OC)cc(OC)n1 | inactive | 
CC(C)(C)C(O)C(Oc1ccc(Cl)cc1)n1cncn1 (stereo not given) |  | 6.66 µM (active)
COC(=O)c1ccccc1S(=O)(=O)NC(=O)N(C)c1nc(C)nc(OC)n1 | inactive | 
ClC1C(Cl)C(Cl)C(Cl)C(Cl)C1Cl (stereo not given) | inactive | 

SMILES | outcome | AC50
OCCOc1ccccc1 | inactive | 
O=C(O)CCCOc1ccc(Cl)cc1Cl | inactive | 
COP(=S)(OC)Oc1ccc([N+](=O)[O-])cc1 | inactive | 
CNC(=O)Oc1cccc(N=CN(C)C)c1 | inactive | 
CCOCN(C(=O)CCl)c1c(C)cccc1CC | inactive | 
COc1nn(CSP(=S)(OC)OC)c(=O)s1 | inactive | 
O=C(O)C(F)(F)C(F)(F)C(F)(F)C(F)(F)C(F)(F)C(F)(F)C(F)(F)F | inactive | 
CCOc1nc(NC)nc(NC(=O)NS(=O)(=O)c2ccccc2C(=O)OC)n1 | inactive | 
CNC(=O)Oc1ccccc1OC(C)C | inactive | 
Oc1cc(Cl)ccc1Oc1ccc(Cl)cc1Cl | inactive | 
CC(C)(C)C(O)/C(=C\c1ccc(Cl)cc1Cl)n1cncn1 (stereo not given) | inactive | 
Clc1ccccc1-c1nnc(-c2ccccc2Cl)nn1 | inactive | 
O=C(NC(=O)c1c(F)cccc1F)Nc1ccc(OC(F)(F)C(F)OC(F)(F)F)c(Cl)c1 (stereo not given) | inactive | 
O=C(O)COc1ccc(Cl)cc1Cl | inactive | 
CCC(C)Nc1c([N+](=O)[O-])cc(C(C)(C)C)cc1[N+](=O)[O-] (stereo not given) | inactive | 
COC(=O)c1ccccc1S(=O)(=O)NC(=O)Nc1nc(C)nc(OC)n1 | inactive | 
CCS(=O)(=O)c1cccnc1S(=O)(=O)NC(=O)Nc1nc(OC)cc(OC)n1 | inactive | 
COc1cc(OC)nc(NC(=O)NS(=O)(=O)c2cc(NC=O)ccc2C(=O)N(C)C)n1 | inactive | 
Oc1ccc(Cl)cc1Cc1ccccc1 | inactive | 
O=S(=O)(O)C(F)(F)C(F)(F)C(F)(F)C(F)(F)C(F)(F)C(F)(F)C(F)(F)C(F)(F)F | inactive | 
